Source: PubChem
Exocytosis inh – lytic granule exocytosis inhibition; hit rate 0.66% among 360,000; TALL-104 LAMP-1 surface exposure, flow cytometry; cells stimulated with thapsigargin and PMA; AID 651702; inhibition, % at 10 µM;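 active means inhibition above about 55%, limit read from the data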
MEX-5 binding – C. elegans MEX-5 TCR-2 RNA binding activity; hit rate 0.38% among 300,000; MEX-5/FITC-TCR2 RNA binding, fluorescence polarization; active compounds read low; activity score (negative = inhibition of binding), % at 10 µM;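 active means inhibition past about -25% in most replicates, and total fluorescence under double the plate's negative control median, limit read from the data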;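 further: 0% = DMSO and -100% = 5 µM competing unlabeled TCR2 RNA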
JMJD2C inh – human JMJD2C demethylase inhibition; AID 2099; inhibition, % at 2.35 µM; Q9H3R0; GST-JMJD2C(1-420) H3K9me3 demethylation, DELFIA europium; hit rate 0.069% among 330,000;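 active means more than half of a compound's replicate wells show inhibition beyond 50%, single wells judged on their own value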;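 further: signal counts dimethyl H3K9 product captured on neutravidin plate; 0% = median of DMSO wells and 100% = 0.3 times that DMSO median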
V-ATPase pHluor – regulators of yeast V-ATPase proton transport. S. cerevisiae, pHLuorin cytosolic pH fluorescence. response, % at 10 µM. hit rate 0.37% among 350,000; in the data active means response mostly above about 7.3%, no sharp cut-off; inactive means mostly below about 5.4%; further: actives read high
VLA-4 inh – inhibition in a human VLA-4 binding assay. P13612. VLA-4 expressing cells, ligand binding flow cytometry. inhibition, % (about 7 µM as worked out from the volumes in the protocol). hit rate 0.2% among 330,000; in the data active means inhibition above about 50%
m5-HT2A agonist – activates the mouse 5-HT2A serotonin receptor; CHO-K1 mHTR2A beta-arrestin complementation, luminescence; percent of 30 µM serotonin response; activation, % at 7.6 µM; P35363; hit rate 0.66% among 360,000;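 active means activation above a run cutoff, the mean activation of all tested compounds plus 3 SD, cut at about 14% in these data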;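 further: 0% = plate median of compound wells and 100% = 30 µM serotonin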
VLA-4 mod pick – human VLA-4 allosteric modulation in cherry picked compounds. shares compounds with VLA-4 inh. U937 cells, HUTS-21 LIBS mAb binding, flow cytometry; LDV ligand present at threefold Kd. inhibition, % at 6.7 µM. hit rate 2% among 1,300. AID 2813; in the data active means inhibition above about 40%;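 further: 0% = ligand without compound and 100% = no ligand background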
* hit, by the source's call. The list is not random: actives were taken first. Their share in the collection is about 2.2%.

Screening FC(F)(F)c1cc(-c2ccccc2)nc(NCc2cccnc2)n1 returned Exocytosis inh -1, MEX-5 binding -2, JMJD2C inh -12, V-ATPase pHluor 20*, VLA-4 inh 1 and m5-HT2A agonist -3.
`OC[C@@H]1CN(Cc2ccc(F)cc2)C[C@H](n2cnc3c(NCc4ccncc4)ncnc32)O1` gave Exocytosis inh -7 and m5-HT2A agonist -4.
`COc1ccc(CNN2CCCCC2C(=O)Nc2ccc(OC)c(OCC(C)C)c2)cc1OC` (centres undefined) gave Exocytosis inh -5, MEX-5 binding 1, JMJD2C inh -2, V-ATPase pHluor -3, VLA-4 inh -17 and m5-HT2A agonist 1.
Screening CCOC(=O)C1(C(F)(F)F)N=C(C(F)(F)F)Nc2ccccc21 (centres undefined) returned Exocytosis inh -8, MEX-5 binding -1, JMJD2C inh 3, V-ATPase pHluor -4, VLA-4 inh 56*, m5-HT2A agonist 0 and VLA-4 mod pick 1.
Screening O=C(N/N=C/c1ccoc1)c1ccccc1O returned Exocytosis inh 1, MEX-5 binding -1, JMJD2C inh 4, V-ATPase pHluor -1, VLA-4 inh 18 and m5-HT2A agonist 3.
CC(C)c1ccc(C2(C)NC(=O)N(CC(=O)NC3CCCC(C)C3C)C2=O)cc1 (centres undefined) was read as Exocytosis inh -3, JMJD2C inh 6, V-ATPase pHluor -2, VLA-4 inh 52*, m5-HT2A agonist 1 and VLA-4 mod pick 0.
`COc1ccccc1NC(=O)Cc1ccsc1` gave Exocytosis inh -10, MEX-5 binding 0, JMJD2C inh 7, V-ATPase pHluor 1, VLA-4 inh -2 and m5-HT2A agonist -1.
`COc1ccc(-n2c(=O)[nH]cc(C(=O)Nc3ccccc3)c2=O)cc1` gave Exocytosis inh -6, MEX-5 binding 3, JMJD2C inh 3, V-ATPase pHluor 2, VLA-4 inh 55*, m5-HT2A agonist -1 and VLA-4 mod pick 1.
Screening CCCOc1ccc(C(=O)CCN2CCCCC2)cc1 returned Exocytosis inh 22, MEX-5 binding 2, JMJD2C inh 5, V-ATPase pHluor 3, VLA-4 inh 10 and m5-HT2A agonist -5.
Screening Cc1cccc(C(=O)OCC(=O)Nc2ccccc2C(=O)NC2CC2)c1 returned Exocytosis inh 0, JMJD2C inh 5, V-ATPase pHluor 6, VLA-4 inh -1 and m5-HT2A agonist 7.
For CC(C)(C)OC(=O)COc1cc(F)ccc1[N+](=O)[O-] the results were Exocytosis inh -8, JMJD2C inh 23, V-ATPase pHluor 6, VLA-4 inh 0 and m5-HT2A agonist 2.
For O=C(CCSc1ccc(Br)cc1)c1ccc(O)cc1 the results were Exocytosis inh -2, MEX-5 binding -1, JMJD2C inh -11, V-ATPase pHluor -1, VLA-4 inh 41, m5-HT2A agonist -2 and VLA-4 mod pick -13.
CNc1nc(NCc2ccccc2)c2ccccc2n1 was read as Exocytosis inh 6, MEX-5 binding 1, JMJD2C inh 2, V-ATPase pHluor -2, VLA-4 inh 13 and m5-HT2A agonist -9.
Screening Cc1cn(-c2cc(C(=O)Nc3ccc(C)c(NC(=O)N4CCNC4=O)c3)cc(C(F)(F)F)c2)cn1 returned Exocytosis inh -8, MEX-5 binding 1, V-ATPase pHluor -3, VLA-4 inh 59*, m5-HT2A agonist -4 and VLA-4 mod pick -25.
Screening COC(=O)C(Cc1ccc(O)cc1)NC(=O)c1ccc2c(c1)OCCO2 (centres undefined) returned Exocytosis inh -14, MEX-5 binding 0, JMJD2C inh 4, V-ATPase pHluor -1, VLA-4 inh 0 and m5-HT2A agonist 8.
Screening Cc1c2ccccc2nc2c(F)c(NC(C)C)c(F)c(F)c12 returned Exocytosis inh 2, MEX-5 binding -33*, JMJD2C inh 8, V-ATPase pHluor -4, VLA-4 inh -226 and m5-HT2A agonist 2.
CCOC(=O)C1=C(COC(=O)CCOc2ccccc2)NC(=O)NC1C (centres undefined) was read as Exocytosis inh -2, JMJD2C inh 2, V-ATPase pHluor -3, VLA-4 inh 8 and m5-HT2A agonist -6.
For c1ccc(-c2sc3ccccc3c2-c2ccc(OCCN3CCCC3)cc2)cc1 the results were Exocytosis inh -4, JMJD2C inh -21, V-ATPase pHluor 0, VLA-4 inh 46, m5-HT2A agonist -12 and VLA-4 mod pick 24.
For O=C(O)C1(O)C[C@H](O)C(O)[C@@H](O)C1 (some centres undefined) the results were Exocytosis inh -2, V-ATPase pHluor -1, VLA-4 inh 50*, m5-HT2A agonist 5 and VLA-4 mod pick 1.
Cc1cc(C=O)c(C)n1-c1sc2c(c1C(=O)O)CCCC2 was read as Exocytosis inh -1, MEX-5 binding 0, JMJD2C inh 1, V-ATPase pHluor 4, VLA-4 inh 52*, m5-HT2A agonist 2 and VLA-4 mod pick 3.
Screening O=C(CC(=O)c1ccccn1)c1ccccc1 returned Exocytosis inh -1, V-ATPase pHluor -3 and m5-HT2A agonist 1.
Screening CCOc1ccc(NC(=O)CN(C)C(=O)c2ccc(COc3ccccc3)o2)cc1OCC returned Exocytosis inh -3, MEX-5 binding 1, JMJD2C inh 5, V-ATPase pHluor 3, VLA-4 inh 54*, m5-HT2A agonist 3 and VLA-4 mod pick -5.
For Cc1ccc(C(=O)CC2(O)C(=O)Nc3ccccc32)s1 (centres undefined) the results were Exocytosis inh -1, MEX-5 binding -1, JMJD2C inh 11, V-ATPase pHluor -1, VLA-4 inh 58*, m5-HT2A agonist 0 and VLA-4 mod pick 6.
Screening Cc1ccc(S(=O)(=O)N2CCOCC2)cc1NC(=O)COC(=O)c1ccccc1OCc1c(C)noc1C returned Exocytosis inh -4, MEX-5 binding 0, JMJD2C inh -3, V-ATPase pHluor 2, VLA-4 inh 40, m5-HT2A agonist -1 and VLA-4 mod pick -14.
Screening CCN1CCN(Cc2ccc(NC(=O)c3ccc(C)c(NC(=O)c4nccn4C)c3)cc2C(F)(F)F)CC1 returned Exocytosis inh 4, MEX-5 binding 0, JMJD2C inh -11, V-ATPase pHluor -2, VLA-4 inh -7 and m5-HT2A agonist -11.
Cc1occc1C(=O)N(C)CC1CCCN(CCc2ccc(Cl)cc2)C1 (centres undefined) was read as Exocytosis inh 5, V-ATPase pHluor -2 and m5-HT2A agonist -6.
For O=c1c2[nH]c3ccc(F)cc3c2ncn1Cc1ccncc1 the results were Exocytosis inh -5, MEX-5 binding -4, JMJD2C inh 0, V-ATPase pHluor -1, VLA-4 inh 3, m5-HT2A agonist 7 and VLA-4 mod pick -2.
